# According to the supplement of paper PMC6555819:
# Assays:
# Assay in all cases: PBM binding z-score (relative to random genomic background probes); higher = stronger binding; sequences stand for … in GC…GCGATTGACAGCGTAGAATGAAGG
# [1] = tested on: FXR:RXRa (NR concentration 270 nM, RXRa partner concentration 90 nM)
# How it was run: (§1)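 For binding z-scores, the reference was random background probes on custom Agilent 4×180K protein-binding microarrays. These arrays were incubated 1 h with ligand-free nuclear receptor dimers in PBS pH 7.4, 2% milk, 0.02% Triton X-100, 1 mM DTT, 0.2 mg/mL BSA and 0.4 mg/ml salmon testes DNA. Fluorescence was scanned after antibody detection of each partner (one per run) and regression-normalized.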
# [2] = tested on: LXRa:RXRa (NR concentration 270 nM, RXRa partner concentration 90 nM)
# How it was run: as §1
# [3] = tested on: LXRa homodimer (NR concentration 270 nM)
# How it was run: as §1
# [4] = tested on: LXRb:RXRa (NR concentration 270 nM, RXRa partner concentration 90 nM)
# How it was run: as §1
# [5] = tested on: LXRb homodimer (NR concentration 270 nM)
# How it was run: as §1
# [6] = tested on: PPARa:RXRa (NR concentration 270 nM, RXRa partner concentration 90 nM)
# How it was run: as §1
# [7] = tested on: PPARg:RXRa (NR concentration 180 nM, RXRa partner concentration 90 nM)
# How it was run: as §1
# [8] = tested on: PPARg:RXRa 270nM:90nM, anti-RXR (NR concentration 270 nM, RXRa partner concentration 90 nM)
# How it was run: as §1
# [9] = tested on: PPARg:RXRa 30nM:10nM, anti-RXR (NR concentration 30 nM, RXRa partner concentration 10 nM)
# How it was run: as §1
# [10] = tested on: PPARg:RXRa 90nM:30nM, anti-RXR (NR concentration 90 nM, RXRa partner concentration 30 nM)
# How it was run: as §1
# [11] = tested on: PPARg:RXRa DBDmut IVT, anti-RXR (DBD mutation: RXRa K156A/R161A, NR concentration 270 nM, RXRa partner concentration 90 nM)
# How it was run: as §1
# [12] = tested on: PPARg:RXRa IVT, anti-PPARg (NR concentration 270 nM, RXRa partner concentration 90 nM)
# How it was run: as §1
# [13] = tested on: PPARg DBDmut:RXRa IVT, anti-PPARg (DBD mutation: PPARg1 K132A/R137A, NR concentration 270 nM, RXRa partner concentration 90 nM)
# How it was run: as §1
# [14] = tested on: PPARg DBDmut IVT, anti-PPARg (DBD mutation: PPARg1 K132A/R137A, NR concentration 270 nM)
# How it was run: as §1
# [15] = tested on: PPARg homodimer (NR concentration 180 nM)
# How it was run: as §1
# [16] = tested on: PXR:RXRa (NR concentration 270 nM, RXRa partner concentration 90 nM)
# How it was run: as §1
# [17] = tested on: PXR homodimer (NR concentration 270 nM)
# How it was run: as §1
# [18] = tested on: RARa:RXR (NR concentration 270 nM, RXRa partner concentration 90 nM)
# How it was run: as §1
# [19] = tested on: RARa homodimer (NR concentration 270 nM)
# How it was run: as §1
# [20] = tested on: RARb:RXRa (NR concentration 270 nM, RXRa partner concentration 90 nM)
# How it was run: as §1
Sequence,PBM binding z-score [1],PBM binding z-score [2],PBM binding z-score [3],PBM binding z-score [4],PBM binding z-score [5],PBM binding z-score [6],PBM binding z-score [7],PBM binding z-score [8],PBM binding z-score [9],PBM binding z-score [10],PBM binding z-score [11],PBM binding z-score [12],PBM binding z-score [13],PBM binding z-score [14],PBM binding z-score [15],PBM binding z-score [16],PBM binding z-score [17],PBM binding z-score [18],PBM binding z-score [19],PBM binding z-score [20]
ATCTCTAGGTAAGACTAAGTTCAGTGAAGAACGC,0.633,0.867,0.705,0.595,0.815,0.936,0.481,1.71,0.577,1.75,1.81,1.37,0.418,0.902,1.48,1.83,1.82,1.14,0.975,1.19
TCTTGTAGATGAGCAGGTTAAGAAAGCTGGCCAA,-0.174,-0.248,-0.441,-0.166,-1.02,0.327,-0.56,0.706,1.86,1.32,0.934,-0.183,-0.514,0.12,0.00499,0.02,-0.92,0.211,-0.441,-0.439
GCTAGCAGGCGATTTGGGTCACTCAATGACGGGC,0.0524,-0.217,-0.513,-0.281,-0.929,1.48,0.632,0.575,-0.192,0.427,1.67,2.53,-0.476,-0.307,-0.254,0.00388,-0.474,0.575,-0.848,0.752
GCTAGTTGGTCAGCAAAAGGTCACACACCGGTCG,3.17,4.15,4.08,3.94,0.516,4.17,2.48,4.05,1.79,3.39,0.999,2.88,-0.1,-0.835,4.56,5.02,1.32,5.74,2.26,4.37
TCATATAGGTAAACGTGAAAGTCGAACGATATGA,0.211,0.332,-0.204,0.164,0.105,1.33,1.44,2.44,3.42,2.86,3.9,2.6,1.4,1.61,0.529,0.122,0.576,0.437,0.345,0.3
TCTTGTAGTTCAACAGGAGGTTAAGAAAGATCGA,1.51,2.8,1,1.78,0.269,2.44,0.0566,1.66,2.29,1.89,1.24,0.804,0.436,-0.0772,1.16,3,0.574,2.75,0.938,2.56
AGAGACAGGTGAGTGAAGGTAACTCAGCTGGACG,0.542,0.207,-0.174,0.279,0.443,0.437,0.497,0.226,0.0896,0.0651,0.422,0.599,0.635,-0.659,0.101,0.0989,0.169,0.435,-0.0726,0.876
AGTCAAAGTTCAGGACGAGGTAGCGTAAAGCACG,3.74,3.36,1.03,1.58,-0.21,3.13,4.27,4.86,1.87,3.74,-0.637,1.36,-0.194,-0.537,1.46,2.36,0.831,2.26,0.252,4.31
TCTGCTGGGTCAGTTGGTCAGCTAACGAGCTGCC,0.384,-0.0859,-1.01,0.206,0.206,1.4,0.0356,1.6,1.09,1.19,2.22,2.74,0.569,-0.161,-0.167,0.0304,-0.922,0.33,-0.731,3.19
ATCGAAAGGTCGTGAGGTGAGTCTACAGAAAGGC,4.96,3.75,0.0112,3.17,0.35,4.99,3.79,4.19,1.17,2.92,0.266,2.6,0.998,0.581,1.51,2.97,-0.0415,3.84,0.605,3.87
CCTACTGGGCCACGAAACGTCATTGATTCAGTGA,-0.574,-0.675,-0.582,-0.896,-0.886,0.486,1.59,1.19,-0.214,0.157,5.46,4.94,0.954,0.628,-0.288,-0.903,-0.805,-0.908,-0.363,0.0906
CCTGCTAGGTCATGGTCAGCTACTCTACAGTATG,3.3,2.34,0.256,1.42,-0.441,3.16,2.56,2.72,0.637,1.67,4.23,3.88,0.29,0.349,1.41,0.866,-0.32,2.09,-0.0662,4.04
TCGAGTAGGTTAGCCGGGGCATTCAGCCAACATA,0.0762,-0.0841,-0.659,0.0461,-1.01,0.893,-0.0642,0.609,0.847,0.701,1.95,1.45,-0.971,-1.01,-0.00962,0.241,-0.374,0.484,-0.48,0.608
